For 32 compounds, max response and Potency results are on record in PubChem BioAssay (NCATS).

Each structure is given as a SMILES string. Values joined by “and” are separate entries in the source; they are usually repeats but may differ in a detail not shown here. Identical values can stand only once. Records with an inconclusive call do not appear. Active and inactive are the calls of the source. Calls come from the whole dose curve; as a rule, active = well fitted curve in the direction sought with a large enough effect; inconclusive = small, poorly fitted or top-dose-only effect, or another doubt; inactive = no such curve, though single readings can be large or run the other way.
% is set by controls: 0 for no effect and ±100 for the full control effect; potency is the fitted concentration of half-maximal effect.

The assay in a line: qHTS Assay for Identifying Gametocytocidal Compounds (AID 743244).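 For max response: actives lower the fluorescent signal which means gametocytes are killed.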 Conditions: P. falciparum 3D7 stage III-V gametocytes, alamarBlue, 72 h; max response: hits give low values. The method in brief:
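In this qHTS viability screen, late-stage 3D7 gametocytes are incubated with compound for 72 h, then with alamarBlue for 24 h; reduced resorufin fluorescence marks killing.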
On the technique in general: In qHTS, concentration-response curves come from the screen itself.
Take `CCCCCC[C@@H](O)C/C=C\CCCCCCCC(=O)O`: the max response was 10.3% (inactive) and -5.91% (inactive) and 3.41% (inactive).

Consider `CC(=O)O[C@H]1C[C@@]2(C)[C@@H](C[C@@H](O)[C@H]3[C@@]4(C)CC[C@@H](O)[C@@H](C)[C@@H]4CC[C@@]32C)/C1=C(\CCC=C(C)C)C(=O)O`, for which the max response is -4.85% (inactive).

As for `C[S+](CC[C@H](N)C(=O)O)C[C@H]1O[C@@H](n2cnc3c(N)ncnc32)[C@H](O)[C@@H]1O` (some centres not stated), the max response was 6.19% (inactive) and -10.1% (inactive).

With `Cc1c(Nc2ncccc2C(=O)O)cccc1C(F)(F)F`, the max response was 18.5% (inactive).

In the case of `O=C(O)COc1ccc(C(=O)c2cccs2)c(Cl)c1Cl`, the max response was -3.69% (inactive) and 20.3% (inactive).

Regarding `CCCCC[C@H](O)/C=C/[C@@H]1[C@@H](C/C=C\CCCC(=O)O)[C@@H](O)C[C@H]1O`, the max response is -4.72% (inactive) and 7.02% (inactive).

For the compound `CC(=O)c1ccc(OCC(=O)N2CCCCC2)cc1`, the max response was 6.76% (inactive).

With `NC(=O)C(c1ccccc1)(c1ccccc1)[C@@H]1CCN(CCc2ccc3c(c2)CCO3)C1`, the max response is -5.51% (inactive).

With `CC(C(=O)O)c1ccc(C(=O)c2cccs2)cc1` (configuration not stated), the max response was 13.3% (inactive).

With `COc1cc(/C=C/C(=O)N2CCN(CC(=O)N3CCCC3)CC2)cc(OC)c1OC`, the max response is -1.2% (inactive).

As for `CCCC(=O)OC[C@@H](OC(=O)CCC)[C@@H](OC(=O)CCC)[C@H](Cn1c2nc(=O)[nH]c(=O)c-2nc2cc(C)c(C)cc21)OC(=O)CCC`, the max response is 3.76% (inactive).

Turning to `COc1cc(NC(C)CCCN)c2ncccc2c1` (configuration not stated), the Potency is 2150 nM (active).

As for `Cc1nc2ccccc2n1Cc1ccc(Cl)cc1`, the max response is 3.69% (inactive).

In the case of `CCCCCCCCCCCC(=O)[O][Sn]([CH2]CCC)([CH2]CCC)[O]C(=O)CCCCCCCCCCC`, the max response was -1.72% (inactive).

Regarding `COc1ccc(-c2cc(=S)ss2)cc1`, the max response was 9.16% (inactive).

For the compound `CC[C@H]1OC(=O)[C@H](C)[C@@H](O[C@H]2C[C@@](C)(OC)[C@@H](O)[C@H](C)O2)[C@H](C)[C@@H](O[C@@H]2O[C@H](C)C[C@H](N(C)C)[C@H]2O)[C@](C)(O)C[C@@H](C)C(=O)[C@H](C)[C@@H](O)[C@]1(C)O`, the max response was 1.77% (inactive) and 0.604% (inactive).

As to `C=CCc1cccc(/C=N/NC(=O)CN2CCN(Cc3ccccc3)CC2)c1O`, the Potency was 29600 nM (active).

`O=C(Nc1ccc(C(=O)O)c(O)c1)c1ccccc1`: the max response was 3.53% (inactive).

For the compound `C=CCN1C(=O)C(CC(C)C)NC1=S` (configuration not stated), the max response is 24.3% (inactive) and -10.7% (inactive).

Consider `Cc1ccc(O)c(-n2nc3ccccc3n2)c1`, for which the max response was -7.72% (inactive).

Regarding `CO/N=C(\C(=O)N[C@@H]1C(=O)N2C(C(=O)O)=C(COC(C)=O)CS[C@H]12)c1csc(N)n1` (stereo in doubt), the max response is 12.7% (inactive).

Turning to `[O-][n+]1ccccc1SSc1cccc[n+]1[O-]`, the Potency was 148 nM (active).

Turning to `O=C(O)Cc1ccc(-c2ccccc2)cc1`, the max response was -0.327% (inactive).

For the compound `Clc1ccccc1-c1nc(-c2ccncc2)no1`, the max response is 20.9% (inactive).

With `Cc1onc(-c2c(F)cccc2Cl)c1C(=O)N[C@@H]1C(=O)N2[C@@H]1SC(C)(C)[C@@H]2C(=O)O`, the max response was 16.8% (inactive) and -3.16% (inactive).

Consider `Nc1ccc(C(=O)O)c(O)c1`, for which the max response was 1.29% (inactive).

Turning to `COC(=O)C1=C(C)NC(C)=C(C(=O)OCC(C)C)C1c1ccccc1[N+](=O)[O-]` (configuration not stated), the max response was 0.875% (inactive).

With `O=C(O)[C@H](CC(=O)N1C[C@H]2CCCC[C@H]2C1)Cc1ccccc1`, the max response was -8.96% (inactive).

`CC1(C)[C@@H](O)CC[C@]2(C)[C@H]3C(=O)C=C4[C@@H]5C[C@@](C)(C(=O)O)CC[C@]5(C)CC[C@@]4(C)[C@]3(C)CC[C@@H]12`: the max response was 6.32% (inactive) and -6.89% (inactive).

Regarding `CCOC(=O)c1ccccc1O`, the max response is -3.35% (inactive) and 9.79% (inactive).

For the compound `CO[C@@]1(NC(=O)Cc2cccs2)C(=O)N2C(C(=O)O)=C(COC(N)=O)CS[C@@H]21`, the max response is -0.875% (inactive) and -15% (inactive).

With `CC1(C)[C@@H](O[C@H]2O[C@H](C(=O)O)[C@@H](O)[C@H](O)[C@H]2O[C@@H]2O[C@H](C(=O)O)[C@@H](O)[C@H](O)[C@H]2O)CC[C@]2(C)[C@H]3C(=O)C=C4[C@@H]5C[C@@](C)(C(=O)O)CC[C@]5(C)CC[C@@]4(C)[C@]3(C)CC[C@@H]12`, the max response was 1.42% (inactive) and -3.92% (inactive).
